From PubChem
The list is not random: actives were taken first. Their share in the collection is about 9.9%.
MCF10A rereplic = induces DNA re-replication in MCF 10a normal breast cells; MCF 10A DNA re-replication, Hoechst nuclear intensity, 48 h; Potency, µM (top dose mostly 46.1 µM), for the others: at the top dose activity, positive = re-replication, hits mostly activators; 2.9% of 350,000 active; also: potency is read from the fitted curve at half-maximal effect; % of control where 0% means no effect; nearly all actives have a fitted effect of over 50% in size
KB-V1 MDR tox = kills drug-selected multidrug resistant KB-V1 cells; KB-V1 MDR cells viability, CellTiter-Glo, 72 h; Potency, µM (highest dose often 46.1 µM), actives largely listed as cytotoxic; 3.4% of 400,000 active; also: potency is read from the fitted curve at half-maximal effect; % is scaled to controls: 0 for no effect and ±100 for the full control effect; nearly all actives have a fitted effect of over 60% in size
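KB-V1, DMEM (no phenol red) + 10% FBS; cpd pin-transferred, titration series; 72 h, 37 degrees C; CellTiter-Glo, luminescence. Data normalized, curve-fit.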
IL1B secr inh = blocks inflammasome-driven IL-1 beta release | THP-1 LPS/ATP IL-1B secretion, AlphaLISA, 16 h; hits give low values | activity change, % at 57.5 µM | 4.7% of 360,000 active | AID 743279; in the data active = activity change below about -50%; inconclusive = mostly about -30% to -49%; also: % is scaled to controls: 0 for no effect and ±100 for the full control effect
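THP-1 cells pretreated 1 hr with compounds (up to 57.5 uM final), then stimulated with LPS (250 ng/mL final) plus ATP (1.25 mM final); secreted IL-1B measured by AlphaLISA after 16 hr, decreased signal indicating inhibition.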
SW480 rerep = DNA re-replication induction in SW480 cells. SW480 DNA re-replication, Hoechst DNA content imaging, 48 h. Potency, µM (highest dose often 46.1 µM), for inactives: top-dose re-replication activation, actives largely listed as activators. 1.8% of 340,000 active. AID 624297; also: potency is read from the fitted curve at half-maximal effect; % of control where 0% means no effect; nearly all actives have a fitted effect of over 55% in size
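DNA re-replication was detected as more nuclei of elevated Hoechst intensity after 48 hr exposure to compound (23 nL pinned per well of 250 cells).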
KB-3-1 cytotox = kills parental KB-3-1 adenocarcinoma cells | KB-3-1 viability, CellTiter-Glo ATP luminescence, 72 h | Potency, µM (highest dose often 46.1 µM), hits mostly cytotoxic | 1.4% of 400,000 active | AID 1347075; also: potency is read from the fitted curve at half-maximal effect; % is scaled to controls: 0 for no effect and ±100 for the full control effect; nearly all actives have a fitted effect of over 60% in size
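KB-3-1 parental drug-naive adenocarcinoma cells in DMEM/10% FBS, incubated 72 h at 37 C with pin-transferred compounds across a concentration series. Viability by CellTiter-Glo luminescence; concentration-response curves fitted after normalization.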
* hit, by the source's call; [ ] = another dose, or the depositor's remark. Unless noted, calls follow the shape of the dose curve; as a rule, active = well fitted curve in the direction sought with a large enough effect; inconclusive = small, poorly fitted or top-dose-only effect, or another doubt; inactive = no such curve, though single readings can be large; an effect the other way counts as inactive or inconclusive.

`COCCCNC(=O)[C@@H](Cc1ccccc1)NC(=O)CC[C@H]1O[C@@H](n2ccc(=O)[nH]c2=O)[C@H](O)[C@@H]1O` gave KB-V1 MDR tox inactive, IL1B secr inh 6 and KB-3-1 cytotox inactive.
`Oc1ccc(N2CCN(C(=S)NCCc3ccccc3)CC2)cc1` gave MCF10A rereplic inconclusive, KB-V1 MDR tox inactive, IL1B secr inh 26, SW480 rerep inconclusive and KB-3-1 cytotox inconclusive.
Screening CCOC(=O)[C@]12CCCC=C1N(CCC1=CCCCC1)C(=O)[C@H](CC(=O)N1CCCC1)C2 returned KB-V1 MDR tox inconclusive, IL1B secr inh 30 and KB-3-1 cytotox inactive.
Screening CNC(=O)C1CCC(Cn2c(=O)c3sccc3n(Cc3cc(C)ccc3C)c2=O)CC1 (stereo unspecified) returned KB-V1 MDR tox inactive and KB-3-1 cytotox inactive.
`COc1ccc(COc2cc(-c3cccc(OC)c3)nc3ccc(NC(=O)c4cccnc4)cc23)cc1` gave MCF10A rereplic inconclusive, KB-V1 MDR tox inconclusive, IL1B secr inh 18, SW480 rerep inconclusive and KB-3-1 cytotox inconclusive.
For CN(C)CCCN(C(=O)c1ccc(S(=O)(=O)N2CCCCCC2)cc1)c1nc2c(F)cc(F)cc2s1 the results were MCF10A rereplic 8%, KB-V1 MDR tox inactive, IL1B secr inh -86*, SW480 rerep 9% and KB-3-1 cytotox inactive.
Cc1ccc(N2CC(O)=C(c3nc4ccccc4c(=O)[nH]3)C2=N)cc1C was read as MCF10A rereplic inconclusive, KB-V1 MDR tox inactive, IL1B secr inh -9, SW480 rerep -2% and KB-3-1 cytotox inactive.
O=C(c1cnc(N2CCN(c3ncccn3)CC2)c2ccccc12)N1CCN(c2ccccn2)CC1 was read as MCF10A rereplic inconclusive, KB-V1 MDR tox 21µM*, IL1B secr inh -66*, SW480 rerep -7% and KB-3-1 cytotox inactive.
For NS(=O)(=O)c1ccc(NC(=S)NC(=O)c2cccs2)cc1 the results were MCF10A rereplic -5%, KB-V1 MDR tox inactive, IL1B secr inh -17, SW480 rerep -4% and KB-3-1 cytotox inactive.
Screening CCN1CCN(Cc2ccc(NC(=O)c3ccc(C)c(NC(=O)C(=O)c4c[nH]c5ccccc45)c3)cc2C(F)(F)F)CC1 returned MCF10A rereplic 23µM*, KB-V1 MDR tox inconclusive, IL1B secr inh -106*, SW480 rerep inconclusive and KB-3-1 cytotox inconclusive.
`Cc1cccc(-c2cc3nc4c(c(N5CCOCC5)n3n2)CCCC4)c1` gave MCF10A rereplic 1%, KB-V1 MDR tox inconclusive, IL1B secr inh -26, SW480 rerep 0% and KB-3-1 cytotox inactive.
`Cc1nnc(SCC(=O)Nc2cc(C(C)(C)C)nn2-c2ccccc2)s1` gave MCF10A rereplic inconclusive, KB-V1 MDR tox inactive, IL1B secr inh 3, SW480 rerep -1% and KB-3-1 cytotox inactive.
For Cc1cc(C)c(C)c(S(=O)(=O)N2CCN(CC(=O)c3c(N)n(Cc4ccccc4)c(=O)n(C)c3=O)CC2)c1C the results were MCF10A rereplic 13µM*, KB-V1 MDR tox 15µM*, IL1B secr inh -29, SW480 rerep inconclusive and KB-3-1 cytotox inconclusive.
`CCC(=O)Nc1nc(C)c(-c2csc(Nc3ccc(C(=O)O)cc3)n2)s1` gave MCF10A rereplic 12%, KB-V1 MDR tox inactive, IL1B secr inh 0, SW480 rerep 5% and KB-3-1 cytotox inactive.
`NS(=O)(=O)c1ccc(N2N=C(c3ccccc3)CC2c2ccccc2Cl)cc1` (stereo unspecified) gave MCF10A rereplic 3.3µM*, KB-V1 MDR tox inactive, IL1B secr inh -25, SW480 rerep 4.6µM* and KB-3-1 cytotox inactive.
Screening COc1ccc(C(=O)Nc2nnc(SCc3cc(=O)c4cc(C)ccc4[nH]3)s2)cc1OC returned KB-V1 MDR tox inactive and KB-3-1 cytotox inactive.
COc1ccc(-c2csc(NC(=S)NC(=O)/C=C/c3ccco3)n2)cc1OC was read as MCF10A rereplic 6.5µM*, KB-V1 MDR tox 6.5µM*, IL1B secr inh -13, SW480 rerep 9.2µM* and KB-3-1 cytotox 7.3µM*.
Screening Cc1cccc(OCC(O)Cn2c(=N)n(CCN3CCCCC3)c3ccccc32)c1 (stereo unspecified) returned MCF10A rereplic inconclusive, KB-V1 MDR tox inconclusive, IL1B secr inh -51*, SW480 rerep inconclusive and KB-3-1 cytotox inconclusive.
Screening Nc1ccc(-n2c(N)c(C(=O)NCc3ccc4c(c3)OCO4)c3nc4ccccc4nc32)cc1 returned MCF10A rereplic 16µM*, KB-V1 MDR tox inactive, IL1B secr inh -14, SW480 rerep 21µM* and KB-3-1 cytotox inactive.
O=Cc1c(Cl)nc2ccccn2c1=O was read as MCF10A rereplic 26µM*, KB-V1 MDR tox inconclusive, IL1B secr inh -99*, SW480 rerep inconclusive and KB-3-1 cytotox inactive.
`CCOc1ccc(-c2nc(C#N)c(NCc3ccco3)o2)cc1` gave MCF10A rereplic 1%, KB-V1 MDR tox inactive, IL1B secr inh inconclusive, SW480 rerep -1% and KB-3-1 cytotox inactive.
Screening CC1(C)CC(N2CCN(Cc3ccccc3)CC2)=CC(=[N+]2CCCCC2)C1 returned MCF10A rereplic -31%, KB-V1 MDR tox inactive, IL1B secr inh -51*, SW480 rerep -38% and KB-3-1 cytotox 1.5µM*.
For CCOc1ncccc1C(=O)NCc1ccc(OC)cc1 the results were MCF10A rereplic inconclusive, KB-V1 MDR tox 13µM*, IL1B secr inh 8, SW480 rerep 8.2µM* and KB-3-1 cytotox 15µM*.
`COc1ccc(-c2cc(C(=O)N3CCN(C(c4ccccc4)c4ccccc4)CC3)no2)cc1OC` gave MCF10A rereplic 10µM*, KB-V1 MDR tox inactive, IL1B secr inh -2, SW480 rerep -1% and KB-3-1 cytotox inactive.
COC(=O)CCCn1cc(CN2CC(N(C)C)CS2(=O)=O)nn1 (stereo unspecified) was read as KB-V1 MDR tox inactive, IL1B secr inh 36 and KB-3-1 cytotox inactive.
Cc1ccc(C2=NN=C(NC(=O)CSc3nncn3C)SC2)cc1 was read as MCF10A rereplic 6%, KB-V1 MDR tox inactive, IL1B secr inh inconclusive, SW480 rerep -2% and KB-3-1 cytotox inactive.
`CCCNC(=O)CNC(=O)c1ccc(C#N)cc1` gave MCF10A rereplic -8%, KB-V1 MDR tox inconclusive, IL1B secr inh 4, SW480 rerep -40% and KB-3-1 cytotox inactive.
For COc1cc(Cn2nnc3ccccc32)cc(Br)c1O the results were MCF10A rereplic 20%, KB-V1 MDR tox inactive, IL1B secr inh 34, SW480 rerep -21% and KB-3-1 cytotox inactive.
Screening OCCN(CCO)c1ncnc2c1sc1nc(N3CCOCC3)c3c(c12)CCCC3 returned MCF10A rereplic 10%, KB-V1 MDR tox inactive, IL1B secr inh 1, SW480 rerep -2% and KB-3-1 cytotox inactive.
Screening Nc1c(C(=O)Nc2ccc3c(c2)OCCO3)nnn1Cc1cccc(Cl)c1 returned MCF10A rereplic inconclusive, KB-V1 MDR tox inactive, IL1B secr inh -21, SW480 rerep -91% and KB-3-1 cytotox 16µM*.
Screening O=C1c2ccc([N+](=O)[O-])cc2C(=O)N1Cc1cccnc1 returned MCF10A rereplic 2%, KB-V1 MDR tox inconclusive, IL1B secr inh 19, SW480 rerep -3% and KB-3-1 cytotox inactive.
`COc1ccc(NC(=O)c2cnn(-c3ccccc3)c2C)cc1` gave MCF10A rereplic -11%, KB-V1 MDR tox inconclusive, IL1B secr inh -8, SW480 rerep 0% and KB-3-1 cytotox inactive.
